Hits are enriched below; roughly 5.7% of the tested compounds scored in any of these assays.
rCAG binder: r(CAG) repeat RNA binding | TO-PRO-1 dye displacement fluorescence | inhibition, % at 3 µM | 370,000 tested, 1.3% active;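 active means inhibition above the plate cutoff, the mean of all test compounds on that plate plus 3 SD, cut at about 35% in these data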;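 further: higher means more dye released from RNA so lower well fluorescence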
MPTP block: inhibitors of mitochondrial permeability transition pore. isolated mouse mitochondria, Ca2+ swelling absorbance, 30 min. AID 602449. inhibition, % at 10 µM. 360,000 tested, 1.4% active;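 active means inhibition of 50% or more, scaled per plate between neutral and stimulator controls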
FAS TE block: blocks the thioesterase domain of human fatty acid synthase. 360,000 tested, 0.67% active. AID 602261. recombinant FAS-TE, OMFH fluorogenic substrate, fluorescence endpoint. inhibition, % at 15 µM. P49327;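 active means compounds whose normalised, plate-corrected inhibition of enzyme fluorescence in the single-dose primary screen is 50% or more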
Target sequence (P49327 whole entry, looked up, the tested form may be a part): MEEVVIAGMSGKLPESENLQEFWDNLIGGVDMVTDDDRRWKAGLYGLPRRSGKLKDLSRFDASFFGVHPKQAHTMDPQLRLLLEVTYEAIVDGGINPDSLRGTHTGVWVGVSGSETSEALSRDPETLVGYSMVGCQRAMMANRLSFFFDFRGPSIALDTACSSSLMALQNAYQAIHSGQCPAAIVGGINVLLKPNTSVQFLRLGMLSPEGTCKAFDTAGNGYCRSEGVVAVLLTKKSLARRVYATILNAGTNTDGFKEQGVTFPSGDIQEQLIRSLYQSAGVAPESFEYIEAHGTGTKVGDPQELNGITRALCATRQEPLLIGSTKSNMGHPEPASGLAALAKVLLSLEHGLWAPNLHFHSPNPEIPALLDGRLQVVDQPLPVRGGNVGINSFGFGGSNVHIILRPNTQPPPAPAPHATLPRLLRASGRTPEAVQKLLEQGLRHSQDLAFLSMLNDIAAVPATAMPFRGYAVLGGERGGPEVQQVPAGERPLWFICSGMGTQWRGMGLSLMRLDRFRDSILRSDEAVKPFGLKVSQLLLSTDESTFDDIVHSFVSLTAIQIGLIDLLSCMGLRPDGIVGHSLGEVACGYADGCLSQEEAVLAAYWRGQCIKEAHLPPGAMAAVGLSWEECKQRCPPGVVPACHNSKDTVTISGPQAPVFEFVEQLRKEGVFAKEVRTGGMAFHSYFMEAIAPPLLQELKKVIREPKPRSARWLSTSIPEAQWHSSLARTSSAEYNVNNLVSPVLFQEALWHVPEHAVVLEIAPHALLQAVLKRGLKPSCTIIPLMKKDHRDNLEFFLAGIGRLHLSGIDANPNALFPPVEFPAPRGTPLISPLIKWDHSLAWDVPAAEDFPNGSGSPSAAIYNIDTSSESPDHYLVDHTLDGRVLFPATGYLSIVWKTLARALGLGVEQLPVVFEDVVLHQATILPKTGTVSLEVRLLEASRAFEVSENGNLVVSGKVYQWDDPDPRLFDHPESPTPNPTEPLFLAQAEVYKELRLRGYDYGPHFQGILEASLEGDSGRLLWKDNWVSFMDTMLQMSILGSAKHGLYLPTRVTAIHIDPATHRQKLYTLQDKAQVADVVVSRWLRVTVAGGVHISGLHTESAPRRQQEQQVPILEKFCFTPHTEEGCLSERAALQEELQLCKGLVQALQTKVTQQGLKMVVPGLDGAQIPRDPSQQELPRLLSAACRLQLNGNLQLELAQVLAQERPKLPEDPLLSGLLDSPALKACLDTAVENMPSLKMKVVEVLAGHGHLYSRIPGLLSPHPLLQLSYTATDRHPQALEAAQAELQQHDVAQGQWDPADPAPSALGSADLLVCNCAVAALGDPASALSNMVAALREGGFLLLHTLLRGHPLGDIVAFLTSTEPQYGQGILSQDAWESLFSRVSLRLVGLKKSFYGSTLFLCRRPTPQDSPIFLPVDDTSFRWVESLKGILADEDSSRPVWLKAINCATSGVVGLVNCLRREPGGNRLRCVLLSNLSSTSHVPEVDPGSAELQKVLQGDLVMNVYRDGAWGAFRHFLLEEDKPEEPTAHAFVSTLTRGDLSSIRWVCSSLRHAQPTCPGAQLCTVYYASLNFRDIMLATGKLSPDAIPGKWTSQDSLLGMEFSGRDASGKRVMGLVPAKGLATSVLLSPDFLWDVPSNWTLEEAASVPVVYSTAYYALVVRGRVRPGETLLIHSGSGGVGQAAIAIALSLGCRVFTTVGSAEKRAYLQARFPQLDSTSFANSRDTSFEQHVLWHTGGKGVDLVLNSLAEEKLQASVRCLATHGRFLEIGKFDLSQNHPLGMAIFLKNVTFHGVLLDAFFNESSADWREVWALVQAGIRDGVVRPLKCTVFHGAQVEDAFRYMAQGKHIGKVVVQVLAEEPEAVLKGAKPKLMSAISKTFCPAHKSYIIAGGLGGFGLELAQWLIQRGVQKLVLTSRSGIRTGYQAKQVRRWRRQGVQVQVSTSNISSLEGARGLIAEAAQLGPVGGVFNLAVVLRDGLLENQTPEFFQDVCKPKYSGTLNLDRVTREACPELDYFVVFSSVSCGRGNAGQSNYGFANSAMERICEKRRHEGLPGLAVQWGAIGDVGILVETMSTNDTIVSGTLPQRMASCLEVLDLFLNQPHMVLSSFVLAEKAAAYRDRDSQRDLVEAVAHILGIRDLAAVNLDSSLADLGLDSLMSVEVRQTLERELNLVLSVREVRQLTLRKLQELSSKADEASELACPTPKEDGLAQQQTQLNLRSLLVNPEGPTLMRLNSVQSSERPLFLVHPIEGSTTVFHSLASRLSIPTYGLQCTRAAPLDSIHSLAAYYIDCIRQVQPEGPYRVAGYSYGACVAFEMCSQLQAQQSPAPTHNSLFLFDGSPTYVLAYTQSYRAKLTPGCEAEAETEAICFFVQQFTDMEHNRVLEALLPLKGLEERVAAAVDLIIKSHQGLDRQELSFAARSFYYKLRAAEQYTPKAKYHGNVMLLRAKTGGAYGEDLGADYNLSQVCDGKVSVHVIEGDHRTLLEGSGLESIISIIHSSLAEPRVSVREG
Myeloid diff MLP: promotes myeloid progenitor differentiation. ER-HoxA9 myeloid progenitors, lysozyme-GFP differentiation, flow cytometry. calls only at 10 µM. 360,000 tested, 1% active. AID 624256;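 active means normalized GFP-positive differentiation at or above the plate's own cutoff, the solvent-only control mean plus 3 SD; inconclusive means no clear call, values can overlap the other calls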;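 further: cells exposed to compound for four days before flow analysis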
NR3A LBD binder: NR3A (human) ligand-binding domain modulation. AID 1259313. NR3A LBD differential scanning fluorimetry, Tm shift; 0% = protein alone, 100% = glycine-bound protein. 340,000 tested, 2.5% active. Tm shift relative to glycine control, % at 25 µM;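 active means melting temperature shift of at least 10% of the positive control shift, at one fixed dose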
Rh123 counter: Rhodamine 123 counter-screen of mitochondrial pore hits; shares compounds with MPTP block; isolated mitochondria, membrane potential, Rhodamine 123 fluorescence; inhibition, % at 10 µM; 5,000 tested, 78% active; in the data active means inhibition above about 22%
MPTP swell DR: dose response confirmation of mitochondrial permeability transition pore inhibitors. shares compounds with MPTP block. isolated mitochondria swelling, absorbance. IC50, µM. 780 tested, 58% active. AID 651561; in the data active means IC50 below about 20 µM
MPTP counter DR: active in counter-screen for permeability transition pore inhibitors; IC50, µM; 780 tested, 49% active; isolated mitochondria counterscreen, fluorescence read-out; AID 651564; shares compounds with MPTP block; in the data active means IC50 below about 80 µM
Of the large screens only hits and unclear results are named; the others gave an inactive call (follow-up assays come after a bar, where shown).

Cn1ccnc1-c1ccc(-c2nccn2C)cc1	none
Cc1c[nH]c2cccc(-c3c(Cl)cccc3Cl)c12	none (no result: MPTP block, FAS TE block, Myeloid diff MLP, NR3A LBD binder)
CN(C)CCCN(C(=O)c1ccc(S(=O)(=O)N2CCc3ccccc32)cc1)c1nc2ccc(F)cc2s1	none
CCC(=O)NC(=S)Nc1ccc(-c2nc3ccc(C)cc3s2)cc1	none
c1ccc(CN2CCN(CCOCCOc3cccc4ccccc34)CC2)cc1	MPTP block 82 | Rh123 counter inactive | MPTP swell DR inactive | MPTP counter DR 74
O=S(=O)(c1ccc(NC(=S)NC23CC4CC(CC(C4)C2)C3)cc1)N1CCCCC1	MPTP block 89.8 (no result: NR3A LBD binder) | Rh123 counter 60.7
Cc1ccc(/C=N/N2C(=S)SC(C)(C)C2N(O)C(=O)Nc2ccc([N+](=O)[O-])cc2)cc1 (centres undefined)	MPTP block 91, NR3A LBD binder 12 | Rh123 counter 87
COCCCN(C(=O)Nc1ccc(C)c(C)c1)C(C)c1ccccn1 (centres undefined)	none
Cn1ncc(Cl)c1C(=O)NC(=S)Nc1sc2c(c1C#N)CCCCC2	MPTP block 90, NR3A LBD binder 13 | Rh123 counter inactive | MPTP swell DR inactive | MPTP counter DR <2.5
COc1ccc(-c2csc(NC(=O)c3ccc(C(C)(C)C)cc3)c2C(=O)O)cc1	none (no result: rCAG binder, MPTP block, FAS TE block, Myeloid diff MLP)
CN1CCCCC(NC(=O)c2c(F)cccc2F)C1=O (centres undefined)	none (no result: MPTP block, FAS TE block, Myeloid diff MLP, NR3A LBD binder)
CCOC(=O)c1ccc(NC(=S)Nc2ccccc2)cc1	MPTP block 88 | Rh123 counter 95
CN(C)CCNS(=O)(=O)c1ccc(N2CCc3ccccc32)c([N+](=O)[O-])c1	MPTP block 88.0 (no result: Myeloid diff MLP) | Rh123 counter inactive | MPTP swell DR 11.8 | MPTP counter DR 49
O=C(N/N=C\c1c(O)ccc2ccccc12)c1ccc(S(=O)(=O)N2CCCCC2)cc1	MPTP block 95.1, Myeloid diff MLP active | Rh123 counter 70.2
COC(=O)c1ccc(NC(=S)NCCC2=CCCCC2)cc1	MPTP block 89 | Rh123 counter 87
CSc1nc(-c2ccc(Cl)cc2Cl)[nH]c(=O)c1C#N	rCAG binder 43, MPTP block 88 | Rh123 counter 89
CCOc1ccc(C(c2c(NC(=O)c3ccccc3)sc(C)c2C)N2CCN(C)CC2)cc1 (centres undefined)	none
CN1CCN(CC#CCn2c3ccccc3c3ccccc32)CC1	MPTP block 86.0 | Rh123 counter inactive | MPTP swell DR inactive | MPTP counter DR inactive
O=C(CSc1nnc(-c2ccc(F)cc2)o1)N1CCN(C(=O)c2ccco2)CC1	Myeloid diff MLP inconclusive
CCN(CC)CCCNC(=O)c1cc(-c2ccc(Cl)c(Cl)c2)on1	MPTP block 79.4 (no result: rCAG binder) | Rh123 counter inactive
Cc1cc(N2CCCC2=O)cc(C)c1S(=O)(=O)NCCOc1ccc(C(C)(C)C)cc1	MPTP block 105 | Rh123 counter 99
CCOc1ccc(-n2c(SCC(=O)Nc3ccc4c(c3)OCCO4)nnc2-c2ccncc2)cc1	none (no result: MPTP block, FAS TE block, Myeloid diff MLP, NR3A LBD binder)
O=C(COc1ccc2ccccc2c1)Nc1cccc(C(=O)Nc2ccccc2C(=O)O)c1	rCAG binder 83, MPTP block 79, NR3A LBD binder 12 | Rh123 counter 57
CC(=O)c1sc(-c2ccccc2)cc1NS(=O)(=O)c1ccc(C)cc1	none
O=C(NCCCCCCOC1=NS(=O)(=O)c2ccccc21)C(=O)Nc1ccccc1	MPTP block 73.0 | Rh123 counter 67.8
CCC(C)[C@H]1CN=C(N)N1CCc1cccc2ccccc12 (some centres undefined)	MPTP block 89.5 | Rh123 counter inactive | MPTP swell DR 6.52 | MPTP counter DR 29.7
CCOc1ccc2nc(N3C(=O)/C(=C/c4ccc(Cl)cc4)NC3=S)sc2c1	MPTP block 92 | Rh123 counter inactive
CCn1nc(C)cc1C(=O)n1nc(C)c(Sc2ncccn2)c1C	MPTP block 69 | Rh123 counter 27
S=C(Nc1cccc(Cl)c1)Nc1cccc2cnccc12	MPTP block 96.8 (no result: rCAG binder) | Rh123 counter 99.3
COc1ccc(OC)c(S(=O)(=O)NC(=O)C2(C)CCN2C(=O)CC2CCCC2)c1 (centres undefined)	none (no result: NR3A LBD binder)
COC(=O)[C@H](CC(C)C)N(CCc1cn(Cc2ccccc2)nn1)S(=O)(=O)c1ccc(F)cc1Br	none (no result: MPTP block, FAS TE block, Myeloid diff MLP, NR3A LBD binder)
Cc1csc2c(N3CCN(C(=O)Nc4ccc(OC(F)(F)F)cc4)CC3)ncnc12	MPTP block 89 | Rh123 counter 72
COc1ccc(NC(=S)Nc2ccc(C)c(Cl)c2)cc1OC	MPTP block 52, NR3A LBD binder 13 | Rh123 counter 100
CC(C)(C#N)NC(=O)C1CCCN1S(=O)(=O)c1ccc2ccccc2c1 (centres undefined)	none
CCC(=O)Nc1ccc2c(c1)C(=O)N(C)[C@@H]1CC[C@@H](CC(=O)NCc3ccc(OC)cc3)O[C@H]1CO2	none (no result: MPTP block, FAS TE block, Myeloid diff MLP, NR3A LBD binder)
CC(=O)O[C@H]1CC[C@]2(C)C3CC[C@]4(C)[C@@H]([C@H](C)/C=C/[C@H](C)C(C)C)CC[C@H]4[C@@]34C=C[C@]2(C1)N(C(=O)c1ccccc1)O4 (some centres undefined)	none (no result: MPTP block, FAS TE block, Myeloid diff MLP, NR3A LBD binder)
C#CCNc1cccc2c1S(=O)(=O)N[C@H](C)CO2	none (no result: MPTP block, FAS TE block, Myeloid diff MLP, NR3A LBD binder)
C/C(=N\NC(=O)c1ccccc1C)c1cccc([N+](=O)[O-])c1	none
Cc1ccc(N/N=C(\C#N)C(N)=S)cc1C	MPTP block 66.6 | Rh123 counter 88.7
CC(C)CCNC(=S)Nc1ccc(Br)cc1	MPTP block 100.3, Myeloid diff MLP inconclusive | Rh123 counter 88.2
CCOc1ccc(C(CC(=O)O)NC(=O)C2c3ccccc3Oc3ccccc32)cc1 (centres undefined)	none
Cc1cc(C)c(O)c(-c2cc(C(=O)Nc3ccc(S(=O)(=O)N4CCOCC4)cc3)[nH]n2)c1	MPTP block 92.8, NR3A LBD binder 22.8 | Rh123 counter 64.3
COc1ccc(C(CNC(=O)c2oc3cc(Br)ccc3c2C)N2CCCCC2)cc1 (centres undefined)	none
CC(=O)c1c(C)[nH]c(C(=O)Nc2ccc(Cl)c(S(=O)(=O)N3CCOCC3)c2)c1C	MPTP block 64 | Rh123 counter 80
COc1ccc(NC(=O)c2ccc3ccccc3n2)cc1S(=O)(=O)N1CCCCC1	none
CN(C)S(=O)(=O)c1cccc(CSCc2cccc(S(=O)(=O)N(C)C)c2)c1	MPTP block 78.9 | Rh123 counter 87.9
CCC(Cc1ccccc1)NC(=O)CCNS(=O)(=O)c1cc(Br)cnc1N (centres undefined)	none
CC(C)OC(=O)c1cc(NC(=S)Nc2ccc([N+](=O)[O-])cc2)cc(C(=O)OC(C)C)c1	MPTP block 97.4 | Rh123 counter 99.6
Fc1ccc(CNC(=S)Nc2cccc(C(F)(F)F)c2)cc1	MPTP block 100 | Rh123 counter 85
Cc1ccccc1NC(=S)NC(NC(=O)c1ccccc1C)C(Cl)(Cl)Cl (centres undefined)	MPTP block 78 | Rh123 counter 88
O=C(COc1ccc2ccccc2c1)Nc1ccncc1	MPTP block 98 | Rh123 counter 100
